From article PMC7862700, “An all-to-all approach to the identification of sequence-specific readers for epigenetic DNA modifications on cytosine”

Columns and labels:
Assay in all cases: DAPPL (digital affinity profiling via proximity ligation, sequencing); 10 mM Tris-HCl pH 7.5, 50 mM NaCl, 1 mM DTT, 4% glycerol, room temperature, 30 min; GST-TFs on glutathione beads, 16-mer random dsDNA library, 0.1% formaldehyde crosslink after washing; high values mean tight binding
FLI1 = biological target: T1, FLI1 (Homo sapiens, UniProt Q01543 1-452); conditions: protein: recombinant; tags: N-terminal GST; dsDNA, one strand shown
T1 sequence: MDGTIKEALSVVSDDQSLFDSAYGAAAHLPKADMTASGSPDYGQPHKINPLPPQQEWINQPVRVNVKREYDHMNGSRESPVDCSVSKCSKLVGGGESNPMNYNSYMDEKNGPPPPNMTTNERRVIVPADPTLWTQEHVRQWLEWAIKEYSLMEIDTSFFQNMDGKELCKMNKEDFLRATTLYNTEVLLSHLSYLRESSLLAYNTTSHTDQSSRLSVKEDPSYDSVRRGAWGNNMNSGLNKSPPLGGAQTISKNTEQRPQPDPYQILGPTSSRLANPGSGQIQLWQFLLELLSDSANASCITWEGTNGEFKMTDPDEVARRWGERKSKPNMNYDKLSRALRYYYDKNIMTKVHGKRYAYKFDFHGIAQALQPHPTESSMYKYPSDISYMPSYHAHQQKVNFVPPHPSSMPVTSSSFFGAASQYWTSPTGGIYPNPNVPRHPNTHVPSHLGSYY
How it was run: (§1)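 After expression in yeast as GST fusions, human transcription factors were bound to glutathione beads, DNA-barcoded and mixed with a tag-only sample. The pools were incubated with 200 nmole of a 16-mer random double-stranded DNA library in Tris/NaCl/DTT/glycerol buffer (30 min, room temperature), washed and crosslinked with 0.1% formaldehyde. Proximity ligation with BsaI/T4 ligase ran for 1 h at 37 °C, before PCR amplification and sequencing on an Illumina NextSeq500. Binding signal is a hexamer's read frequency for a factor divided by its frequency for the tag-only sample.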

ELK1 = biological target: T2, ELK1 (Homo sapiens, UniProt P19419 1-428); conditions: protein: recombinant; tags: N-terminal GST; dsDNA, one strand shown
T2 sequence: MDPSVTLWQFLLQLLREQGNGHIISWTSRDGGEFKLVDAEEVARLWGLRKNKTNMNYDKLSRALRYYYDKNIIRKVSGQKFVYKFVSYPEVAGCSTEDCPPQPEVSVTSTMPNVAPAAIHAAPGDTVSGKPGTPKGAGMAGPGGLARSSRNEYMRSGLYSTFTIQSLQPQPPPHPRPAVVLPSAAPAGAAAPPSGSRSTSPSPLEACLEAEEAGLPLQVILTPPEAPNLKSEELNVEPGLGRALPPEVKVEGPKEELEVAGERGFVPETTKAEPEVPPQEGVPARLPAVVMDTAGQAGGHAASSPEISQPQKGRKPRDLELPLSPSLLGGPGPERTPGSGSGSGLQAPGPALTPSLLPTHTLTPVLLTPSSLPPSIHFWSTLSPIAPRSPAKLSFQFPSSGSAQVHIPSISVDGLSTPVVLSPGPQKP
How it was run: as §1

GABPA = biological target: T3, GABPA (Homo sapiens, UniProt Q06546 1-454); conditions: protein: recombinant; tags: N-terminal GST; dsDNA, one strand shown
T3 sequence: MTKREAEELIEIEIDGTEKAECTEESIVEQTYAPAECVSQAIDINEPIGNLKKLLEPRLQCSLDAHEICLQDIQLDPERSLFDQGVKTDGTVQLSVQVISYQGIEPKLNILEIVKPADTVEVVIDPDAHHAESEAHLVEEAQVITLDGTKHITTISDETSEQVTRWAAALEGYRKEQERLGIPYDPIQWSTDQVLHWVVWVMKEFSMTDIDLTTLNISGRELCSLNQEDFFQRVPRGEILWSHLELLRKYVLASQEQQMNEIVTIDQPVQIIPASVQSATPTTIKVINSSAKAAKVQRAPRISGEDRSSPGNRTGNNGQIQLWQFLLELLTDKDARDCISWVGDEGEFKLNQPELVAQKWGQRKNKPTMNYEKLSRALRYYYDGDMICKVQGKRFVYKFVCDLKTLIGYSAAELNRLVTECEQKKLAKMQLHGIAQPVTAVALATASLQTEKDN
How it was run: as §1

ERG = biological target: T4, ERG (Homo sapiens, UniProt P11308 1-479); conditions: protein: recombinant; tags: N-terminal GST; dsDNA, one strand shown
T4 sequence: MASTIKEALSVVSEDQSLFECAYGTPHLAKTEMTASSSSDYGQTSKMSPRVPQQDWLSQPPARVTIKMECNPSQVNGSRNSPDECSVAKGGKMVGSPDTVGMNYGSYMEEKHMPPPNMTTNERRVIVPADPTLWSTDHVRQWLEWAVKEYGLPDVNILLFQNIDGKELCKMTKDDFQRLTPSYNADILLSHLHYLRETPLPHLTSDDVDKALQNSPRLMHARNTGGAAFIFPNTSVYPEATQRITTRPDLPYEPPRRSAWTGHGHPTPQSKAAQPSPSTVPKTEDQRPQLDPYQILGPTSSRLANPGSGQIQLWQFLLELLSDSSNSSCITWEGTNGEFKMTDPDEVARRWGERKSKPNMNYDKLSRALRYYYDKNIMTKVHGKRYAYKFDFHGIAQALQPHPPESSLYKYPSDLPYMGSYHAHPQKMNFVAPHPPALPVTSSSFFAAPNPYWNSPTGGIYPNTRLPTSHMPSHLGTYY
How it was run: as §1

ELF1 = ELF1 (Homo sapiens, UniProt P32519 1-619); conditions: protein: recombinant; tags: N-terminal GST; dsDNA, one strand shown
How it was run: as §1

EHF = biological target: T5, EHF (Homo sapiens, UniProt Q9NZC4 1-300); conditions: protein: recombinant; tags: N-terminal GST; dsDNA, one strand shown
T5 sequence: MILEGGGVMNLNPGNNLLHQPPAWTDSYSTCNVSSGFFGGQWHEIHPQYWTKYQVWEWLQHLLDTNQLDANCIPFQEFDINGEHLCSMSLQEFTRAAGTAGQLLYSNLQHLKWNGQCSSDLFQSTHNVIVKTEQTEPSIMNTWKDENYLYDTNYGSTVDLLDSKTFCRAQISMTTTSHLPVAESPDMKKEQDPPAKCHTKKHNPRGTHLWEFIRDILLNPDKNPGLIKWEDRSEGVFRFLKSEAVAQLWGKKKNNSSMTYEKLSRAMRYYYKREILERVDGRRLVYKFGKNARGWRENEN
How it was run: as §1

SPI1 = SPI1 (Homo sapiens, UniProt P17947 1-270); conditions: protein: recombinant; tags: N-terminal GST; dsDNA, one strand shown
How it was run: as §1

SPIB = SPIB (Homo sapiens, UniProt Q01892 1-262); conditions: protein: recombinant; tags: N-terminal GST; dsDNA, one strand shown
How it was run: as §1

ELK3 = biological target: T6, ELK3 (Homo sapiens, UniProt P41970 1-407); conditions: protein: recombinant; tags: N-terminal GST; dsDNA, one strand shown
T6 sequence: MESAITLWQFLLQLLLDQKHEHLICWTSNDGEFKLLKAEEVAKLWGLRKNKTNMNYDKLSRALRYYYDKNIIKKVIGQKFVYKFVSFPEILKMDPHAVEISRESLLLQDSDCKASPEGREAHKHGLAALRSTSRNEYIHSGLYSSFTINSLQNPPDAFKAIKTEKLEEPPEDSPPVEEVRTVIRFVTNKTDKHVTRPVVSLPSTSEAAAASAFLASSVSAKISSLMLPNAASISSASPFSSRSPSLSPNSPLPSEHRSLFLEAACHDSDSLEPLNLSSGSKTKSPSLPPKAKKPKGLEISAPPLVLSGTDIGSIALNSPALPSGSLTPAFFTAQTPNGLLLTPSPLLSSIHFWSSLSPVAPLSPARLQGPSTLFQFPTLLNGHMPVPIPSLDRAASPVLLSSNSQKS
How it was run: as §1

FEV = biological target: T7, FEV (Homo sapiens, UniProt Q99581 1-238); conditions: protein: recombinant; tags: N-terminal GST; dsDNA, one strand shown
T7 sequence: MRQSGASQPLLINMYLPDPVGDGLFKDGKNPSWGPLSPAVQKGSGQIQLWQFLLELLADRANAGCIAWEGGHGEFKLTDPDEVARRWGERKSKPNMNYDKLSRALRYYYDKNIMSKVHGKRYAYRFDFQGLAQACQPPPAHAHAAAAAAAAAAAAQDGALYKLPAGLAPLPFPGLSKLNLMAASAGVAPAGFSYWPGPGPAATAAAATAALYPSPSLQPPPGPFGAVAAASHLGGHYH
How it was run: as §1

ETV5 = ETV5 (Homo sapiens, UniProt P41161 1-510); conditions: protein: recombinant; tags: N-terminal GST; dsDNA, one strand shown
How it was run: as §1

HSF1 = HSF1 (Homo sapiens, UniProt Q00613 1-529); conditions: protein: recombinant; tags: N-terminal GST; chain copies: 3; dsDNA, one strand shown
How it was run: as §1

SPIC = biological target: T8, SPIC (Homo sapiens, UniProt Q8N5J4 1-248); conditions: protein: recombinant; tags: N-terminal GST; dsDNA, one strand shown
T8 sequence: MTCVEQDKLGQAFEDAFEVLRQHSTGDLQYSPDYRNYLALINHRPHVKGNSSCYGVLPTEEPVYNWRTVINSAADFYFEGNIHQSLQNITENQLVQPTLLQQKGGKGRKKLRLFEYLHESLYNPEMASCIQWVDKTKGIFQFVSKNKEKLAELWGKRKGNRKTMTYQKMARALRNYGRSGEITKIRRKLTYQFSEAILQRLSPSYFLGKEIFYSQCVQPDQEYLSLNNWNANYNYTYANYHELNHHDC
How it was run: as §1

ELF4 = ELF4 (Homo sapiens, UniProt Q99607 1-663); conditions: protein: recombinant; tags: N-terminal GST; dsDNA, one strand shown
How it was run: as §1

ELK4 = biological target: T9, ELK4 (Homo sapiens, UniProt P28324-2 1-405); conditions: protein: recombinant; tags: N-terminal GST; dsDNA, one strand shown
T9 sequence: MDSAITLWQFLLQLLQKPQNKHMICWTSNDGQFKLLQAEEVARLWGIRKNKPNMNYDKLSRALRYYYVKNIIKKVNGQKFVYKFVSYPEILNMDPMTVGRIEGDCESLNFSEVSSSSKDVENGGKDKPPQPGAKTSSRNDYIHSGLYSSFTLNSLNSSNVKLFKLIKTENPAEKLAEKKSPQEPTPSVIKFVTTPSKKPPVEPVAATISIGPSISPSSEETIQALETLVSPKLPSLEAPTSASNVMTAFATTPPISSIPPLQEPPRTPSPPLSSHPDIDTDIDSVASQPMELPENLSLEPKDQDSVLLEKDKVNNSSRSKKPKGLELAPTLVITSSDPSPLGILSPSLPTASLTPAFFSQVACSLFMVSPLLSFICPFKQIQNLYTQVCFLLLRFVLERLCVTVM
How it was run: as §1

ETV2 = biological target: T10, ETV2 (Homo sapiens, UniProt O00321 1-342); conditions: protein: recombinant; tags: N-terminal GST; dsDNA, one strand shown
T10 sequence: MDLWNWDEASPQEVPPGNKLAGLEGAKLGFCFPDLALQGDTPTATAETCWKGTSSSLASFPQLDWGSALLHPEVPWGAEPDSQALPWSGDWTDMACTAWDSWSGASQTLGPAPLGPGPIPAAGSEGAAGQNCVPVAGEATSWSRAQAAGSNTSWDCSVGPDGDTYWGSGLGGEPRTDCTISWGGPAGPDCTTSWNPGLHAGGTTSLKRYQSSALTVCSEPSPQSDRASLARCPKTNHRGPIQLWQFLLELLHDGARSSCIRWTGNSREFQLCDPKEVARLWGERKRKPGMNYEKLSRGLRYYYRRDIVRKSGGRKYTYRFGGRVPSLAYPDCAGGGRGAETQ
How it was run: as §1

ELF3 = biological target: T11, ELF3 (Homo sapiens, UniProt P78545 1-371); conditions: protein: recombinant; tags: N-terminal GST; dsDNA, one strand shown
T11 sequence: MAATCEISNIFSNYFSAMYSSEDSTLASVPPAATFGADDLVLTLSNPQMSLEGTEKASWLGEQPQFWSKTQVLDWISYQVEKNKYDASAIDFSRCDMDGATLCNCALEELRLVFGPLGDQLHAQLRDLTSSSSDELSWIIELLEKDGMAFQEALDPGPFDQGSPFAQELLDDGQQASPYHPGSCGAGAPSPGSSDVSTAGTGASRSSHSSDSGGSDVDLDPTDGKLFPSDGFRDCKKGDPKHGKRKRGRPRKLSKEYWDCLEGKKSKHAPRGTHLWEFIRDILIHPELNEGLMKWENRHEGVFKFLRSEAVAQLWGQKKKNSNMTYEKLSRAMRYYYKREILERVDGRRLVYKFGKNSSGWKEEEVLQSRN
How it was run: as §1

CRX = CRX (Homo sapiens, UniProt O43186 1-299); conditions: protein: recombinant; tags: N-terminal GST; dsDNA, one strand shown
How it was run: as §1

ETV1 = ETV1 (Homo sapiens, UniProt P50549 1-477); conditions: protein: recombinant; tags: N-terminal GST; dsDNA, one strand shown
How it was run: as §1

Sequence of ELF1 (P32519 whole entry): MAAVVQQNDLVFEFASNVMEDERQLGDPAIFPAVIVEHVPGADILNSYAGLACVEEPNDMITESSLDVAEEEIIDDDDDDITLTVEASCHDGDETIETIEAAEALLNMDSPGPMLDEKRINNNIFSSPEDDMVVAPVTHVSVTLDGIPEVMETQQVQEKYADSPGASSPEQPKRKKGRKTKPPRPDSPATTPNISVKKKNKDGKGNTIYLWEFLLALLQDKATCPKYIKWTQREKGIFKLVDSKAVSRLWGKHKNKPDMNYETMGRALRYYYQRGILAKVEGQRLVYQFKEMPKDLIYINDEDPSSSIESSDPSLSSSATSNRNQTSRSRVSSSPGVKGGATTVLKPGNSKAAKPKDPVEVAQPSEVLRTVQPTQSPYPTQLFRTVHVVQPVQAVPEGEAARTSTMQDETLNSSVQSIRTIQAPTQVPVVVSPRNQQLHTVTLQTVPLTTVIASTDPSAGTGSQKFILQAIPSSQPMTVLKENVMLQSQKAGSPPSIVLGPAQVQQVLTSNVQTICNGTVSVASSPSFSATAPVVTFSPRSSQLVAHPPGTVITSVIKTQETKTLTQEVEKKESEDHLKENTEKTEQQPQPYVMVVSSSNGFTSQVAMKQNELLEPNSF
Sequence of ELF4 (Q99607 whole entry): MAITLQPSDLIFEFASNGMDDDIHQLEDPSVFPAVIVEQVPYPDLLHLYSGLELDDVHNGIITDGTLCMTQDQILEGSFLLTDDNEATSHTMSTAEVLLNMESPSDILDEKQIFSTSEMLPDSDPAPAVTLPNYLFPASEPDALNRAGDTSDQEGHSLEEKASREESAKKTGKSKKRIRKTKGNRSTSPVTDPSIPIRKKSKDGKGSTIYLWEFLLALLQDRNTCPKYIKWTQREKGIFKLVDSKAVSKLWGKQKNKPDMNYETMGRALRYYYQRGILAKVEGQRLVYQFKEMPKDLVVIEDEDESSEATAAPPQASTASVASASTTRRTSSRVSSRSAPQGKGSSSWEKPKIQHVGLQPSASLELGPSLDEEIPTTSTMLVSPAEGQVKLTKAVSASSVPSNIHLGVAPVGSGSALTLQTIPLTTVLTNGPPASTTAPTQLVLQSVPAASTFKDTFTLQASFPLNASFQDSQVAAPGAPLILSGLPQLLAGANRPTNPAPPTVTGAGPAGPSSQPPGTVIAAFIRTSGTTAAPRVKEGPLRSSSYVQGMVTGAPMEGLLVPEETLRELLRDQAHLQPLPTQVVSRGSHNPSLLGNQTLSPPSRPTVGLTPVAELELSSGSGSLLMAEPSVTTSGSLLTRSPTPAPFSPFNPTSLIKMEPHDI
Sequence of SPIB (Q01892 whole entry): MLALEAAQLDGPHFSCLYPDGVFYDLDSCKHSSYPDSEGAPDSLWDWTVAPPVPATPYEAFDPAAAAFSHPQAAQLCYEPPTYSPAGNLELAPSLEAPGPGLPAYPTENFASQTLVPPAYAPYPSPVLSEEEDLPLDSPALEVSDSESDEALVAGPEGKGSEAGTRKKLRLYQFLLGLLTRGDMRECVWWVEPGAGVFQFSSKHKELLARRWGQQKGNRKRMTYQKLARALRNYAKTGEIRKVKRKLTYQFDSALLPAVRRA
Sequence of CRX (O43186 whole entry): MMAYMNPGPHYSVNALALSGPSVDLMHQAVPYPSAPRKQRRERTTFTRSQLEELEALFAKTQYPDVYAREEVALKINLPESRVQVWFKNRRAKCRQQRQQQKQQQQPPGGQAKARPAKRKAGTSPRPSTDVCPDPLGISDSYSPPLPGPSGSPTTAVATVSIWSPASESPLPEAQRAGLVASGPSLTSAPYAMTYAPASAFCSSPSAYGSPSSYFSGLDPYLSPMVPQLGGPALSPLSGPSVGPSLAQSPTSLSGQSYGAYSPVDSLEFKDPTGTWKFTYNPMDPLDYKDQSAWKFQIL
Sequence of ETV1 (P50549 whole entry): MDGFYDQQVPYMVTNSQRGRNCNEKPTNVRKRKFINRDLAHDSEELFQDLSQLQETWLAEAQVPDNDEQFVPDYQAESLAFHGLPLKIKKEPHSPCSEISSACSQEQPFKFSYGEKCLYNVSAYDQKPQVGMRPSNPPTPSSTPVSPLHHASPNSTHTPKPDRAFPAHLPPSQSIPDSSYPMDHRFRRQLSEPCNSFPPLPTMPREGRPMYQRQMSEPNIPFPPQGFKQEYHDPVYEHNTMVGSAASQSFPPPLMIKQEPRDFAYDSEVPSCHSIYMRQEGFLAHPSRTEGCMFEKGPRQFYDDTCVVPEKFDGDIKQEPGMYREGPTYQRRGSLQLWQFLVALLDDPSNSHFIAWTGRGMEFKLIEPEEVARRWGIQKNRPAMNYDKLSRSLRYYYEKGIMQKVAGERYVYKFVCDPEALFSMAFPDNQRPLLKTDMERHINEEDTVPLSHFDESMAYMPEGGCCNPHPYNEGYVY
Sequence of HSF1 (Q00613 whole entry): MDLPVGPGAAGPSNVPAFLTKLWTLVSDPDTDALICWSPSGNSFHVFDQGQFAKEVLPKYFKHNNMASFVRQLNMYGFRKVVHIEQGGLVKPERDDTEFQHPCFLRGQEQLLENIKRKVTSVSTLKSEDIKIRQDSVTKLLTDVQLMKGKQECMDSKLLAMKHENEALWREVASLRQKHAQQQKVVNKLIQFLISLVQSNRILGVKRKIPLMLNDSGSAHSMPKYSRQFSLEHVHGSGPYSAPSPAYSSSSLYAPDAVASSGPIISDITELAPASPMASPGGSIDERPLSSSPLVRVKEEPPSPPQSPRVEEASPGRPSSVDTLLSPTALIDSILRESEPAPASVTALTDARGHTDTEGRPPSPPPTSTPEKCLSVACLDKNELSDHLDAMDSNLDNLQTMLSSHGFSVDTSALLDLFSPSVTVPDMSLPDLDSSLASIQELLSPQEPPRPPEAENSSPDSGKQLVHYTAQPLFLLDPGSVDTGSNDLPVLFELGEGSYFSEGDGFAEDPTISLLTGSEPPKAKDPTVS
Sequence of ETV5 (P41161 whole entry): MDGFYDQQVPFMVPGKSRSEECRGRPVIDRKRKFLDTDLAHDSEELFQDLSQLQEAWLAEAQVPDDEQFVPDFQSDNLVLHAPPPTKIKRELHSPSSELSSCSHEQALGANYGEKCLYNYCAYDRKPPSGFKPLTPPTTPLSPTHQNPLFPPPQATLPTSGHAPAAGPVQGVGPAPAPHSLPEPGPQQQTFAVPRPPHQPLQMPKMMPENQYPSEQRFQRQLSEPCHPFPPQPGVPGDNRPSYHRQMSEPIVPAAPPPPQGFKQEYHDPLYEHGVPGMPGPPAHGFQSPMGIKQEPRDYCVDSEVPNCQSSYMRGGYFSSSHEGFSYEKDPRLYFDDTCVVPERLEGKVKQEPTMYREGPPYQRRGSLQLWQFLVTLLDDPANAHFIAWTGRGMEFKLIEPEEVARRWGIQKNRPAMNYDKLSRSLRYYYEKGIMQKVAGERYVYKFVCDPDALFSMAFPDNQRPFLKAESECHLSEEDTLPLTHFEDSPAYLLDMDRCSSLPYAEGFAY

CGACTA
binding signal (FLI1): 1.24 fold enrichment (6-mer frequency, TF over GST control)
binding signal (ELK1): 1.31 fold enrichment (6-mer frequency, TF over GST control)
binding signal (GABPA): 1.5 fold enrichment (6-mer frequency, TF over GST control)
binding signal (ERG): 1.28 fold enrichment (6-mer frequency, TF over GST control)
binding signal (ELF1): 1.31 fold enrichment (6-mer frequency, TF over GST control)
binding signal (EHF): 1.31 fold enrichment (6-mer frequency, TF over GST control)
binding signal (SPI1): 1.29 fold enrichment (6-mer frequency, TF over GST control)
binding signal (SPIB): 1.32 fold enrichment (6-mer frequency, TF over GST control)
binding signal (ELK3): 1.3 fold enrichment (6-mer frequency, TF over GST control)
binding signal (FEV): 1.31 fold enrichment (6-mer frequency, TF over GST control)
binding signal (ETV5): 1.25 fold enrichment (6-mer frequency, TF over GST control)
binding signal (HSF1): 1.52 fold enrichment (6-mer frequency, TF over GST control)
binding signal (SPIC): 1.47 fold enrichment (6-mer frequency, TF over GST control)
binding signal (ELF4): 1.48 fold enrichment (6-mer frequency, TF over GST control)
binding signal (ELK4): 1.58 fold enrichment (6-mer frequency, TF over GST control)
binding signal (ETV2): 1.49 fold enrichment (6-mer frequency, TF over GST control)
binding signal (ELF3): 1.41 fold enrichment (6-mer frequency, TF over GST control)
binding signal (CRX): 1.52 fold enrichment (6-mer frequency, TF over GST control)
binding signal (ETV1): 1.4 fold enrichment (6-mer frequency, TF over GST control)
